Experimental data: PubChem BioAssay AID1259309 (ICCB-Longwood Screening Facility, Harvard Medical School, 2017)
Values joined by “and” are separate entries in the source; they are usually repeats but may differ in a detail not shown here. Equal entries are not always repeated. Among all 330,000 compounds or so, about 1,800 (0.55%) were called active. Rule as the data show it: active = growth inhibition above about 68%; inactive = the rest. For the sample, actives were picked, then their nearest neighbours and some compounds at random.

Experiment: growth inhibition of ugtP-null S. aureus, primary screen, RN4220 ugtP deletion, OD600 (AID 1259309);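 also: plate controls were untreated wells for no effect and antibiotic for full effect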
Conditions: 16 h, hits give high values

Row | Compound | growth inhibition
1 | N#CC(=NNc1cc(Cl)cc(Cl)c1)c1nnc2n1CCCCC2 | -12% (inactive)
2 | O=C(ON=Cc1ccc(N2CCCCC2)c([N+](=O)[O-])c1)c1c(F)cccc1F | -5.14% (inactive)
3 | O=C(O)C1=CC(c2ccc3c(c2)OCO3)CC(OCc2ccc(CO)cc2)O1 (stereo unspecified) | -2.53% (inactive) and -0.0237% (inactive)
4 | O=S(=O)(NCc1ccccn1)c1ccc(Br)s1 | 5.99% (inactive)
5 | CC=C(C)C(=O)Nc1cccc(C2=NOC3(C2)CC(C(N)=O)N(C(=O)c2ccc(OC)cc2)C3)c1 (stereo unspecified) | 0.227% (inactive)
6 | CCOC1OC(C(N)=O)=CC(c2csc3ccccc23)C1CCCO (stereo unspecified) | -0.922% (inactive)
7 | Cc1nonc1NC(=O)CSc1nc2ccccc2cc1C#N | -7.53% (inactive)
8 | Cc1c(CCO)sc[n+]1CC(=O)OC12CC3CC(CC(C3)C1)C2 | 7.76% (inactive)
9 | CCCc1noc2c1C(=NO)CCC2 | 0.229% (inactive)
10 | Nc1nonc1C(=O)NN=Cc1ccc([N+](=O)[O-])o1 | 70.5% (inactive)
11 | CC(C)C(=O)NC(=S)Nc1ccccc1F | 14.2% (inactive)
12 | O=C(Nc1ccccc1)C1CC=CC2CCN(Cc3ccc(Cl)c(Cl)c3)C(=O)C21 (stereo unspecified) | 2.24% (inactive)
13 | COC(=O)c1cc(OC)ccc1-c1ccc(OC)cc1 | 24.4% (inactive)
14 | O=C(COC(=O)C=Cc1ccccc1)Nc1cc(C(F)(F)F)ccc1N1CCOCC1 | -9.22% (inactive)
15 | Cc1ccnc2nc(C(=O)Nc3nnc(-c4ccccc4)o3)nn12 | 12.9% (inactive)
16 | CC(C)CNC(=S)NC(=O)c1ccc(Cl)cc1 | 91.1% (active)
17 | Cc1ccsc1C(=O)OCC(=O)c1cc(C)n(CC2CCCO2)c1C (stereo unspecified) | 0.578% (inactive)
18 | Cc1ccc(NCC(=O)NN=Cc2ccc([N+](=O)[O-])o2)cc1 | 26.7% (inactive)
19 | Cc1csc(Nc2ccc(Cl)cc2)[n+]1-c1ccc(Cl)cc1 | 94.3% (active)
20 | ON=C1CC2(CC(=NO)C1=NO)OCCO2 | -5.45% (inactive)
21 | CN1CCN(N=Cc2ccc(-c3ccc([N+](=O)[O-])cc3Cl)o2)CC1 | 3.66% (inactive)
22 | CNC(=O)CCCCC(=O)NN=Cc1ccc(Cl)cc1Cl | -1.21% (inactive)
23 | CCOC(=O)c1ccc(NC(=O)c2nc[nH]c2C(=O)NC(Cc2ccccc2)C(=O)OC(C)(C)C)cc1 (stereo unspecified) | -22.8% (inactive)

Row | Compound | growth inhibition
24 | COc1cc(C(=O)NN=Cc2cn(Cc3cccc(F)c3)c3ccccc23)ccc1O | -6.8% (inactive)
25 | C/C(C=NNC(=O)c1nnn(-c2nonc2N)c1C(C)C)=C\c1ccccc1 | -3.08% (inactive)
26 | Cc1ccccc1C(=O)ON=C(N)c1ccncc1 | 6.35% (inactive)
27 | Cn1c(SCC(=O)NN=Cc2ccc([N+](=O)[O-])s2)nnc1-c1ccccc1 | 100% (active)
28 | C/C(C=NNc1nc(C)cc(=O)[nH]1)=C\c1ccccc1 | -4.37% (inactive)
29 | COc1ccc(CN(Cc2ccc(OC)cc2)C(=O)c2cccs2)cc1 | 43.4% (inactive)
30 | O=C(O)CCC(=NNC(=O)c1cn(-c2ccccc2)nc1-c1ccccc1)C(=O)O | 0.633% (inactive)
31 | CC(=NNC(=O)c1c(-c2ccccc2Cl)noc1C)c1cccc(NC(=O)C(C)C)c1 | -1.85% (inactive)
32 | CC(Cc1ccccc1)=NNC(=O)CNC(=O)Cc1ccccc1 | 2.62% (inactive)
33 | COc1ccc2c(c1)SC(C)CC2=O (stereo unspecified) | -4.08% (inactive)
34 | ON=Cc1ccc(OCc2ccccc2)c(Br)c1 | 1.91% (inactive)
35 | Cc1cc(C)c(C#N)c(SCC(=O)Nc2ccccc2)n1 | -0.258% (inactive)
36 | Cc1nn(-c2ccccc2)c(Cl)c1/C=C/C(=O)c1ccc(O)cc1 | 86.2% (active)
37 | COc1ccc2sc(-c3ccc(S(C)(=O)=O)cc3)c(C#Cc3cncn3C)c2c1 | -24.1% (inactive)
38 | CCOc1ccc(-c2cc(C)[n+](CCN(CC)CC)c(-c3ccc(OCC)cc3)c2)cc1 | 97.1% (active)
39 | COc1ccc(C(=O)Nc2cccc(/C=C(/CCC(=O)O)c3nc4ccccc4s3)c2)cc1 | -2.4% (inactive)
40 | Cc1ccc(C=NNC(=O)CSc2nc3ccccc3n2C)s1 | 0.402% (inactive)
41 | Cc1nn(-c2ccccc2)c(C)c1C=NNC(=O)c1cc(-c2ccc(Br)s2)[nH]n1 | -11.7% (inactive)
42 | Cc1ccccc1N/C(SCc1ccc(Cl)cc1)=C(/C#N)C(N)=O | 84.4% (active)
43 | Cc1ccc(C(=O)NC(=S)Nc2ccccc2C)cc1 | 83.5% (active)
44 | COc1ccc(N(CC(=O)NN=Cc2ccco2)S(=O)(=O)c2ccccc2)cc1Cl | 2.1% (inactive)
45 | COc1cc(C(=O)NN=Cc2cc([N+](=O)[O-])cs2)cc(OC)c1OC | 2.4% (inactive)
46 | Cc1cc(C)cc(C(=O)NC2C(=O)N3C(C(=O)O)=C(CSc4nnc(C)s4)CSC23)c1 (stereo unspecified) | 100% (active)

Row | Compound | growth inhibition
47 | C(=Nn1c2ccccc2c2ccccc21)c1ccccc1 | 11.7% (inactive)
48 | Cn1ccc(=Nc2ccc(NC(=O)c3ccc(N=c4ccn(C)c5ccc([N+](=O)[O-])cc45)cc3)cc2)cc1 | 99.6% (active)
49 | COc1ccc(C=NNC(=O)c2cc[n+]([O-])cc2)cc1 | 2.45% (inactive)
50 | Cc1ccc(O)c(-c2cc(C(=O)NCc3ccccc3)[nH]n2)c1 | 7.53% (inactive)
51 | CCOc1ccc(N2C(=O)CC(S/C(N)=N/N=Cc3cccs3)C2=O)cc1 (stereo unspecified) | 4.39% (inactive)
52 | CC(CC(=O)Nc1ccccn1)=NNC(=O)C(=O)Nc1cccc(C)c1 | 3.99% (inactive)
53 | COc1ccc(CC(=O)NCC(=O)NN=Cc2ccc(C)o2)cc1 | 8.44% (inactive)
54 | COc1cc(C=NNC(=O)CC#N)ccc1Oc1nc(Cl)ncc1F | -1.11% (inactive)
55 | CC(C)(C)OC(=O)C1=C(CO)CS[C@@H]2[C@H](NC(=O)Cc3ccccc3)C(=O)N12 | 101% (active)
56 | O=C1C=C(c2cccc(CO)c2)CC(c2ccc(Cl)cc2)C1 (stereo unspecified) | 7.76% (inactive)
57 | O=C(NN=Cc1ccc(F)cc1)c1ccc(F)cc1 | 3.85% (inactive)
58 | Fc1cccc(C=NN=Cc2cccc(F)c2)c1 | 2.16% (inactive)
59 | Oc1ccc(CC2CNC(=S)N2CCc2cc(C(F)(F)F)cc(C(F)(F)F)c2)cc1 (stereo unspecified) | 10.9% (inactive) and 22.1% (inactive)
60 | COC(=O)c1ccc(C23CC4(C2)C(CN(Cc2cccnc2)C4c2ccccc2)C3c2ccc(Cl)nc2)cc1 (stereo unspecified) | 8.61% (inactive)
61 | COc1ccc(C=NNC(=O)c2ccccc2OC)cc1COc1ccccc1[N+](=O)[O-] | 4.98% (inactive)
62 | COc1ccc(C2CC(=O)C=C(c3ccc4ccn(C)c4c3)C2)cc1 (stereo unspecified) | 4.99% (inactive)
63 | Cc1cc(N=Nc2ccc3ccccc3c2)ccc1O | 100% (active)
64 | Cc1cccc(NC(=O)c2ccc([N+](=O)[O-])o2)c1 | 21.9% (inactive)
65 | Cc1ccc(C(=O)/C=C/c2c(C)nn(-c3ccccc3)c2Cl)cc1 | -4.9% (inactive)
66 | O=C(CCC(=O)Nc1ccc(F)cc1)NN=Cc1ccccc1 | -1.26% (inactive)
67 | CCCCC1CC1C(NC(=O)c1cccs1)c1ccc(C(F)(F)F)cc1 (stereo unspecified) | 3.18% (inactive)
68 | CCN1/C(=C/c2ccc3ccc(C)cc3[n+]2CC)Sc2ccccc21 | 100% (active)
69 | CC[C@@H](C)[C@@H]1CN([C@@H](C)CN2CCC[C@H]2CN2C(N)=NC[C@H]2C(C)C)C(=N)N1CCc1ccc(Cl)c(Cl)c1 | 100% (active)

Row | Compound | growth inhibition
70 | COc1cccc(-c2cnc(OC(C)(C)C)nc2OC(C)(C)C)c1 | 99.2% (active)
71 | Cn1cc(Cl)c(C(=O)NNC(=S)Nc2cccc(Cl)c2)n1 | -5.85% (inactive)
72 | C/[N+]([O-])=C\c1ccc([N+](=O)[O-])o1 | 96.9% (active)
73 | COc1cc(NC=C2CC(=O)NC(C)=C2C#N)cc(OC)c1OC | -2.01% (inactive)
74 | O=C(COc1ccccc1)NCC(=O)NN=C/C=C/c1ccccc1 | 2.76% (inactive)
75 | CC1CN(C(=S)Nc2ccccc2F)CC(C)O1 (stereo unspecified) | 2.47% (inactive)
76 | O=S(=O)(C=Cc1ccccc1)N1CCN(c2nc(-c3cccnc3)nc3ccccc23)CC1 | -1.02% (inactive)
77 | Cc1ccccc1C=Nn1c(C2CCCCC2)n[nH]c1=S | -0.971% (inactive)
78 | CCOC(=O)c1c(NC(=O)C(C)Sc2c[nH]c3ccccc23)sc2c1CCC2 (stereo unspecified) | 25.3% (inactive)
79 | COc1ccc(C=CC2=CCN(Cc3ccc(OC)cc3)CC2)cc1 | 1.66% (inactive)
80 | COc1ccc(S(=O)(=O)Nc2cccc3c2OC(CN(C)Cc2ccc(Cl)c(Cl)c2)C(C)CN(C(C)CO)C3=O)cc1 (stereo unspecified) | 11.2% (inactive)
81 | CCc1ccc2c(c1)C1(NN=C(c3ccccc3)S1)C(=O)N2 (stereo unspecified) | 95.8% (active)
82 | COC(=O)CC1c2cc(C(F)(F)F)ccc2S(=O)(=O)N1Cc1ccccc1OC (stereo unspecified) | 4.2% (inactive)
83 | COc1ccc(/C=C\C(=O)Oc2cccc(C=NNC(=O)Cc3ccc(OC)c(OC)c3)c2)cc1 | 28.2% (inactive)
84 | O=C1/C(=C/c2cccs2)CCC1C1CCCC1 (stereo unspecified) | 8.34% (inactive)
85 | CC1CN(C(C)CO)C(=O)Cc2cc(NC(=O)C3CC3)ccc2OC1CN(C)Cc1ccc(Oc2ccccc2)cc1 (stereo unspecified) | 9.46% (inactive)
86 | COc1ccccc1NC(=S)N1CCN(c2ccc(F)cc2)CC1 | 6.45% (inactive)
87 | CCn1c2c(c3ccc(OC)cc31)CCCC2=O | 95.9% (active)
88 | O=C(COC(=O)c1ccc(F)cc1)NCC1COc2ccccc2O1 (stereo unspecified) | -4.48% (inactive)
89 | CN1CCN(c2nc(Nc3ccc(O)cc3)nc3ccccc23)CC1 | -7.09% (inactive)
90 | COc1ccc2nc(N=C(N)NC(=O)N3c4ccccc4Sc4ccccc43)nc(C)c2c1 | -21.3% (inactive)
91 | CC(C)C(=NNc1ccccc1[N+](=O)[O-])c1ccccc1 | 42.3% (inactive)
